Source: PubChem BioAssay
MCF10A rerep: inducers of DNA re-replication in MCF 10A breast cells | Potency, µM (series often up to 46.1 µM), for the others: top-dose activity, positive = re-replication, usual class: activators | MCF 10A DNA re-replication, Hoechst nuclear intensity, 48 h | 2.9% of 350,000 active; also: potency is read from the fitted curve at half-maximal effect; % of control where 0% means no effect; nearly all actives have a fitted effect of over 50% in size
TDP1 cell noCPT: qHTS for Inhibitors of human tyrosyl-DNA phosphodiesterase 1 (TDP1): qHTS in cells in absence of CPT; DT40 Tdp1-/- hTDP1 cells, no CPT, ATP luminescence, 48 h; Potency, µM (series often up to 46.2 µM), for the others: at the highest dose activity change, negative = growth inhibition, most hits filed as inhibitors; 15% of 420,000 active; AID 686978, 2013; also: potency is read from the fitted curve at half-maximal effect; % is scaled to controls: 0 for no effect and ±100 for the full control effect; nearly all actives have a fitted effect of over 55% in size
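Growth kinetics read by CellTiter-Glo luminescence after ≥48 hr at 37 °C. Cells: DT40 Tdp1-/- stably carrying human TDP1, 400 per well, compound exposure in the absence of CPT (DMSO vehicle).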
IL1B secr inh: inflammasome signaling inhibition, IL-1 beta readout | 4.7% of 360,000 active | THP-1 LPS/ATP IL-1B secretion, AlphaLISA, 16 h; stronger effect = lower value | activity change, % at 57.5 µM; in the data active = activity change below about -50%; inconclusive = mostly about -30% to -49%; also: % is scaled to controls: 0 for no effect and ±100 for the full control effect
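THP-1 cells pretreated 1 hr with compounds (up to 57.5 uM final), then stimulated with LPS (250 ng/mL final) plus ATP (1.25 mM final); secreted IL-1B measured by AlphaLISA after 16 hr, decreased signal indicating inhibition.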
BCR signal inh: chronic active BCR signaling inhibition; Potency, µM (titrated, usually from 46.1 µM), for inactives: top-dose activity change, negative = inhibition, actives largely listed as inhibitors; ABC-DLBCL IkBa-CBG/CBR reporter, luminescence ratio, 4 h; 0.05% of 340,000 active; AID 493014; active = well fitted inhibition curve with a large enough effect in the signal ratio, with a control signal flat, not every such curve was filed as active; inconclusive = small, poorly fitted or top-dose-only effect, or effect the other way, or a change in a side signal; the % refers to the signal ratio;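 also: potency is read from the fitted curve at half-maximal effect; plate controls were basal doxycycline-induced cells for no effect and cells given 10 µM MG132 for full effect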
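TMD8 ABC-DLBCL cells carrying doxycycline-inducible green luciferase fused to IkappaBalpha plus unfused red luciferase were exposed to compounds (up to 46 uM) for 4 hrs at 37C. Activity came from the overlap-corrected green/red luminescence ratio.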
SW480 rereplic: inducers of DNA re-replication in SW480 colon cancer cells. SW480 DNA re-replication, Hoechst DNA content imaging, 48 h. Potency, µM (top dose mostly 46.1 µM), for inactives: top-dose re-replication activation, most hits filed as activators. 1.8% of 340,000 active. AID 624297; also: potency is read from the fitted curve at half-maximal effect; % of control where 0% means no effect; nearly all actives have a fitted effect of over 55% in size
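250 cells/well; 23 nL cpd via pin tool; 48 hr, 37 C, 5% CO2; Hoechst 40 min; imager read of total nuclear intensity, ex 405/em 500-530 nm.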
DT40 TDP1 CPT: DT40-hTDP1 cell growth loss with CPT; chicken DT40 Tdp1-/-;hTDP1 cells + 20 nM CPT, ATP luminescence, 48 h; Potency, µM (series often up to 46.2 µM), without a hit: at the highest dose activity change, negative = growth inhibition, most hits filed as inhibitors; 12% of 420,000 active; AID 686979; also: potency is read from the fitted curve at half-maximal effect; % is scaled to controls: 0 for no effect and ±100 for the full control effect; nearly all actives have a fitted effect of over 55% in size
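Chicken DT40 Tdp1-/- cells complemented with human TDP1, 400 cells/well, exposed to compounds plus 20 nM camptothecin for at least 48 h at 37 C; viability read as ATP content by CellTiter-Glo luminescence.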
* marks the source's active call; other numbers are inactive results; i = inactive; ? = inconclusive; / = no result given; ! = a repeat was not active; [ ] = remark or other dose. Sampled rows, rich in hits. Any-hit rate of the full collection: about 19%. Unless noted, calls follow the shape of the dose curve; as a rule, active = well fitted curve in the direction sought with a large enough effect; inconclusive = small, poorly fitted or top-dose-only effect, or another doubt; inactive = no such curve, though single readings can be large; an effect the other way counts as inactive or inconclusive.

SMILES	MCF10A rerep	TDP1 cell noCPT	IL1B secr inh	BCR signal inh	SW480 rereplic	DT40 TDP1 CPT
Oc1cc(OCc2ccccc2)ccc1-c1[nH]ncc1-c1ccccc1	23.1µM*	11.6µM*	-100.9*	?	0.9%	10.3µM*
COc1ccc(C(=O)CSc2nnc(Cn3cnc4ccccc43)o2)cc1	?	16.4µM*	?	1.0%	12.7%	8.2µM*
O=C(c1cccs1)N1CCN(c2ncc(C(F)(F)F)cc2Cl)CC1	3.2%	?	-10.3	?	10.5%	?
Cc1ccc2oc(-c3cccc(NC(=O)COc4ccc(Cl)cc4C)c3C)nc2c1	/	-19.2%	/	/	/	-0.4%
CCOC(=O)C1(C)CCN1C(=O)c1c(F)cccc1F (centres undefined)	/	-14.9%	7.4	/	/	4.9%
CCn1cc2nc(SCc3ccccc3)n(Cc3ccc(C)cc3)c(=O)c2n1	/	10.3µM*	/	/	/	16.4µM*
CCCCCC1CC(CC(=O)O)C(=O)O1 (centres undefined)	-2.0%	-7.4%	23.8	?	-1.5%	-1.8%
CCOC(=O)Cc1csc(SCn2nnc3ccccc3c2=O)n1	-2.1%	?	27.2	0.3%	0.1%	-22.0%
CC(NC(=O)C1CCN(Cc2ccccc2)CC1)c1cccc2ccccc12 (centres undefined)	/	?	-18.6	/	/	?
O=C(NCc1cc(Cl)cc(Cl)c1)c1ccc2sc([C@H]3C[C@H](O)[C@@H](CO)O3)nc2c1	/	?	31.0	/	/	20.6µM*
Clc1ccc(Cn2ncc3c(N4CCN(c5ccccc5)CC4)ncnc32)cc1	/	23.1µM*	-15.2	/	/	23.1µM*
Cc1ccc(S(=O)(=O)N2CCN(c3nc(-c4cccs4)nc4cccnc34)CC2)cc1	/	?	/	/	/	10µM*
Cc1cc(C)cc(NC(=O)c2cc(S(=O)(=O)N3CCCC3)ccc2F)c1	/	20.6µM*	/	?	/	?
N=c1c2c(ncn1Cc1ccco1)Oc1c(ccc3ccccc13)C2c1ccccc1 (centres undefined)	93.7%	?	?	?	?	?
CCOC(=O)c1c(C)[nH]c(C(=O)N/N=C\c2ccccc2O)c1C	?	3.66µM*	29.0	3.8%	5.17µM*	4.11µM*
CC1CCc2sc(C(=O)OCC(=O)NCc3ccccc3)cc2C1 (centres undefined)	5.6%	18.4µM*	7.9	-0.2%	?	20.6µM*
CC(=O)c1ccccc1OCCn1nc(C(=O)O)c2ccccc2c1=O	0.1%	16.4µM*	28.5	10.1%	-2.8%	-3.1%
COCCCNC(=O)c1ccccc1N(Cc1ccccc1)S(=O)(=O)c1ccc(OC)cc1	?	20.6µM*	53.4	-0.1%	?	?
COCCCNCCCOc1ccc(Cl)cc1Br	1.0%	?	-25.0	-4.9%	-1.8%	25.9µM*
Cc1cc(C(=O)Nc2nc3ccc(Cl)cc3s2)nn1C	0.0%	?	/	?	6.51µM*	-9.2%
CCN1C(=O)[C@H]2[C@H]3CN=C(SCc4ccc(C)cc4)N3[C@@](Cc3ccccc3)(C(=O)OC)[C@H]2C1=O	27.6%	?	-13.2	-11.6%	?	?
COc1cccc(-c2cccc3c2NC(=O)C3(C)Cc2cccc(F)c2)c1 (centres undefined)	/	20.6µM*	13.3	/	/	?
COc1ccc(-n2nnnc2C2CCN(S(=O)(=O)c3cc(Cl)ccc3OC)CC2)cc1	/	18.4µM*	/	/	/	13µM*
CC(O)(COc1ccccc1)c1ccc2c(c1)CN(Cc1cccnc1)CCO2 (centres undefined)	/	-14.1%	/	/	/	20.1%[9.04 µM]
O=C(NC(=S)Nc1nc2ccc(F)cc2s1)c1ccco1	-1.0%	2.91µM*	40.6	?	0.1%	4.11µM*
SMILES	MCF10A rerep	TDP1 cell noCPT	IL1B secr inh	BCR signal inh	SW480 rereplic	DT40 TDP1 CPT
Nc1cc(C(=O)N2CCN(c3ccc([N+](=O)[O-])cc3)CC2)ccc1N1CC2CC(C1)c1cccc(=O)n1C2 (centres undefined)	1.1%	-6.0%	0.0	-0.5%	-0.9%	-4.5%
CCC(=O)N1CCc2cc(S(=O)(=O)NCCC(=O)NCc3ccc(C)cc3)ccc21	/	?	/	/	/	20.6µM*
CCN(CC(=O)Nc1ccccc1C(F)(F)F)C(=O)c1ccc2c(c1)NC(=O)C(C)S2 (centres undefined)	/	?	20.3	/	/	?
CCCN(CC(=O)Nc1ccccc1OC)C(=O)CCC(=O)c1ccc(OCC)cc1	-1.4%	?	-6.4	-0.6%	?	?
O=C1CCC(C(=O)N2CCN(c3ccccc3)CC2)CN1Cc1ccc(Cl)cc1 (centres undefined)	/	?	-0.9	/	/	?
C/C(=N\NC(=O)c1cccc(N/N=C(\C)c2ccncc2)c1)c1ccncc1	20.7%	?	-27.8	?	-2.5%	20.6µM*
Cc1ccc(/C=C/C(=O)Nc2nc3ccccc3[nH]2)cc1	15.2%	?	-1.6	7.0%	1.7%	13µM*
CC(=O)Nc1cccc(-c2cc(NC=O)c3ncc(-c4ccc(C(C)=O)cc4)n3c2)c1	/	16.4µM*	-19.2	/	/	?
COc1cc(CNC(=O)Nc2cccn3nc(COCCO)nc23)cc(OC)c1OC	/	2.4%	-6.2	/	/	-14.8%
